# Laboratory results from PubChem BioAssay AID720513 (Broad Institute, 2013).
# Hit rate of the full screen: of about 2,100 compounds, about 480 (23%) were called active. About 5% were inconclusive and are not listed.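 The calls were made as follows: active = fitted curve reaches 40% activation at or below the top valid concentration, in every replicate test; inconclusive = replicate tests disagree on the call; inactive = the rest, including activity in the opposite direction.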 The list is a sample of the results. Measured potencies and affinities stand elsewhere.
# Assay: activators raising PGC1a acetylation in cells, dose response, cell-based, cherry-picked samples, set 6 (AID 720513);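 also: cells made to overexpress flag tagged PGC1a plus GCN5 acetyltransferase by viral infection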
# Conditions: U2OS PGC1a acetylation AlphaLISA, overnight, 0 = neutral, -100 = inhibitor control; series mostly up to 19.5 µM
row,Compound,outcome
1,Cn1nnnc1Sc1ncnc2scc(-c3ccc(C#N)cc3)c12,inactive
2,O=C(c1cccs1)N(Cc1ccccn1)Cc1ccco1,inactive
3,COc1ccc2cc(CN(Cc3ccco3)C(c3nnnn3C3CCCCC3)C(C)C)c(=O)[nH]c2c1 (configuration not stated),inactive
4,COCCN(C(=O)COC(=O)Cc1cccc(OC)c1)c1c(N)n(Cc2ccccc2)c(=O)[nH]c1=O,inactive
5,O=C1CCCc2ccccc2N1Cc1ccc(Cl)cc1Cl,inactive
6,CCN(C(=O)CSc1nnc(-c2cccs2)n1N)c1c(N)n(Cc2ccccc2)c(=O)[nH]c1=O,inactive
7,CCOC(=O)CSc1nnc(-c2ccc(OC)cc2)n1CC,inactive
8,CC1(C)CC2(CCO1)OC(=O)CC2C(=O)Nc1cccc2ccccc12 (configuration not stated),inactive
9,CO[C@H]1CN(C)C(=O)c2cc(NC(=O)c3ccccc3F)ccc2OC[C@@H](C)N(C(C)=O)C[C@@H]1C,inactive
10,COc1ccc(C(=O)Nc2ccc3c4c(cccc24)CC3)cc1,inactive
11,CCN(CC)c1ccc(NC(=O)c2ccc(NC(=O)C3CCCO3)cc2)c(C)c1 (configuration not stated),inactive
12,O=C(NCCN1CCOCC1)c1ccc(=O)oc1,inactive
13,CC(C)CNC(=O)c1coc(=O)c(Br)c1,inactive
14,O=C(OCCCN1CCCCC1)c1ccc(O)cc1,inactive
15,Cc1ccc(S(=O)(=O)N(C)c2ccc(OC(C)C(=O)N3CCCC3)cc2)cc1C (configuration not stated),inactive
16,OC[C@@H]1[C@@H](c2ccc(C#CC3CCCC3)cc2)[C@H]2CN(CCC(F)(F)F)CCCCN12,inactive
17,C[C@H]1CN([C@@H](C)CO)C(=O)c2cccc(NC(=O)Nc3ccc(C(F)(F)F)cc3)c2O[C@H]1CN(C)C(=O)Nc1cccc2ccccc12,inactive
18,C[C@@H]1CN([C@@H](C)CO)C(=O)c2ccccc2-c2ccccc2CO[C@@H]1CN(C)C(=O)Nc1cccc(Cl)c1Cl,inactive
19,C[C@@H]1CN([C@H](C)CO)C(=O)CCCn2cc(nn2)CO[C@@H]1CN(C)C(=O)Nc1cccc2ccccc12,inactive
20,Cc1cc2c(c(/C=C/C(=O)c3ccccc3)c1)OC1(C=C2)Oc2ccccc2C(=O)N1C (configuration not stated),inactive
21,N#Cc1c(N)c(C(=O)c2ccccc2)n2ccccc12,inactive

row,Compound,outcome
1,CSc1n[nH]c(NCc2ccccc2)n1,inactive
2,CC1(C)CC(=O)C=C(NCc2ccco2)C1,inactive
3,COC1(C)CN(Cc2ccccc2Br)[C@H](/C=C/c2ccccc2)[C@H](Cc2ccccc2)O1 (some centres not stated),inactive
4,CCn1nccc1C(=O)Nc1ccccc1OC,inactive
5,CCOc1ccccc1NC(=O)c1ccc2ccccc2c1,inactive
6,C[C@@H]1CN([C@H](C)CO)C(=O)c2cc(C3=CCCCC3)cnc2O[C@@H]1CN(C)Cc1ccccc1,inactive
7,COc1ccc(C(CC(=O)Nc2ccccn2)N2Cc3ccccc3C2=O)cc1 (configuration not stated),inactive
8,c1ccc(-c2cc(-c3ccccc3)n3ncnc3n2)cc1,inactive
9,CC(C)NC(=O)Nc1ccc2c(c1)C(=O)N([C@@H](C)CO)C[C@H](C)[C@@H](CN(C)C(=O)CCC(F)(F)F)OCCCC[C@@H](C)O2,inactive
10,C[C@H]1CN([C@@H](C)CO)S(=O)(=O)c2ccc(C#Cc3cccnc3)cc2O[C@@H]1CN(C)CC1CCOCC1,inactive
11,COc1cc(NC(=O)NCc2ccco2)ccc1-c1ccc(NC(=O)NCc2ccco2)cc1OC,inactive
12,Cc1noc(C)c1NC(=O)N[C@H]1C=C[C@H](CC(=O)NCc2ccc(Cl)c(Cl)c2)O[C@H]1CO,inactive
13,CN1C(=O)c2ccccc2C(C(=O)O)C1c1cccc([N+](=O)[O-])c1 (configuration not stated),inactive
14,CCOC(=O)C1(Cc2cccc(F)c2)CCN(Cc2c(C)nn(CC)c2C)CC1,inactive
15,CCOC(=O)C1(Cc2cccc(F)c2)CCN(Cc2ccc(COC)o2)CC1,inactive
16,C[C@@H]1CN([C@@H](C)CO)C(=O)Cc2cc(NC(=O)CCC(F)(F)F)ccc2O[C@H]1CN(C)S(C)(=O)=O,inactive
17,Cn1nnnc1Sc1ncnc2scc(-c3ccc[nH]3)c12,inactive
18,Oc1ccc2ccccc2c1CN1CCCCC1,inactive
19,Cn1c(CCN2CCCCC2)nc2cc(NS(=O)(=O)c3ccccc3)ccc21,inactive
20,Cn1c(O)c(C(C#N)=C2N=c3ccccc3=N2)c2ccccc21,inactive
21,O=C(C[C@H]1CC[C@@H]2[C@H](COC[C@@H](O)CN2S(=O)(=O)c2ccc(F)cc2)O1)NCCN1CCCCC1,inactive

row,Compound,outcome
1,O=c1oc(-c2ccccc2)cc(Cl)c1Cl,inactive
2,Cc1noc(C)c1C(=O)Nc1nc(-c2cc(F)ccc2F)cs1,inactive
3,CN(C)Cc1csc(NC(=O)Nc2ccccc2-c2ccccc2)n1,inactive
4,CC(C)NC(=O)NCC[C@@H]1CC[C@H](NS(=O)(=O)c2ccc(-c3ccccc3)cc2)[C@@H](CO)O1,inactive
5,COC(=O)c1cc(Cl)c(NS(=O)(=O)c2ccccc2)cc1OC,inactive
6,COc1ccccc1NC(=O)CCC(=O)Nc1ccccc1OC,inactive
7,CCn1c(=O)c2c(cnn2C)c2ccccc21,inactive
8,CCOc1ccc(Nc2ncnc3ccc([N+](=O)[O-])cc23)cc1,inactive
9,COc1ccc(-c2nc(C#N)c(NCc3ccco3)o2)cc1,inactive
10,CCCNC(=O)c1nnsc1S(=O)(=O)c1ccc(Cl)cc1,inactive
11,Cc1cc(C)c2c(=O)[nH]n(C3CCCCCC3)c2n1,inactive
12,O=C(C[C@H]1C[C@@H]2c3cc(NS(=O)(=O)c4ccc(F)cc4)ccc3O[C@@H]2[C@@H](CO)O1)N1CCc2ccccc2C1,inactive
13,O=C(C1CC1)N1C[C@@H]2N[C@H](C1)C2c1ccc(/C=C/c2ccccc2)cc1 (some centres not stated),inactive
14,O=C(C(Br)=Cc1ccccc1)c1ccccc1,inactive
15,Cc1ccc(C(=O)OCN2C(=O)c3ccccc3C2=O)o1,inactive
16,CCCCC1C(=O)N(c2ccccc2)N(c2ccc(O)cc2)C1=O (configuration not stated),inactive
17,O=C(Nc1nc2cc3c(cc2s1)OCCO3)c1ccncc1,inactive
18,C[C@@H]1CN([C@@H](C)CO)C(=O)c2cc(NS(=O)(=O)c3ccc(F)cc3)ccc2O[C@@H]1CN(C)S(=O)(=O)c1ccc(Cl)cc1,inactive
19,CC(C)NC(=O)Nc1ccc2c(c1)C(=O)N([C@@H](C)CO)C[C@@H](C)[C@H](CN(C)Cc1ccc(C(=O)O)cc1)OCCCC[C@H](C)O2,inactive
20,CCCC(=O)C1=C(O)C(C(=O)OC)C(C)(C)CC1=Nc1ccc(OC)cc1 (configuration not stated),inactive
